Holding throughout (assay): net action potential response of A-neuron (blank-subtracted) (spikes/s (Hz)); higher = stronger excitation
What all share (settings): 10 µg on filter paper; neuron: A neuron (large spike amplitude)

Test [1] relates to (+)-isopinocamphone A-neuron OSN class. In outline:
(§1)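 Single sensillum recordings used tungsten electrodes on one fixed antenna of live lab-reared adult Ips typographus under a humidified, charcoal-filtered airstream (1.8 L/min). Each compound, 10 μg in paraffin oil on filter paper in a pipette, was delivered as a 0.5 s pulse at 0.3 L/min. Spikes of the large-amplitude A-neuron or small-amplitude B-neuron were counted in AutoSpike, pre-stimulus count subtracted, converted to spikes/s, blank-subtracted and averaged across sensilla. Windows were 0.5 s; 1–4 sensilla.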

Test [2] relates to (5S,7S)-trans-conophthorin A-neuron OSN class. The method in brief:
as §1

Test [3] deals with myrcene A-neuron OSN class. In outline:
as §1

For test [4], the system named is p-cymene A-neuron OSN class. In outline:
as §1

From the supplement of paper PMC11577813, “Eurasian spruce bark beetle detects lanierone using a highly expressed specialist odorant receptor, present in several functional sensillum types” (BMC Biology, 2024) come the findings set out here.

± gives the standard deviation of the averaged measurements.

In the case of `Cc1ccccc1` [Toluene], the “net action potential response” value in test [1] turned out to be 0.667 ± 3.1; in test [2], 4 ± 2.3; in test [3], 6; in test [4], 2 ± 4.
Taken in the same sequence, the figures for `O=Cc1ccccc1` [Benzaldehyde] were 21.3 ± 15, -4 ± 2, 4 and 2 ± 2.
As for `C=CCc1ccc(OC)cc1` [Estragole], the “net action potential response” value in test [1] is -1.33 ± 1.1; in test [2], -0.5 ± 6.6; in test [3] it was -2; in test [4], 9.33 ± 7.
